Screens: PubChem, SRMLSC
This is a sample that favours compounds with a hit; in the whole collection about 6.8% have one here.
MK inhibit – S. pneumoniae MK inhibitors, primary screen, biochemical, PK/LDH-coupled NADH absorbance; purified MK, PK/LDH-coupled NADH absorbance 340 nm; 65,000 compounds, 0.48% hits; inhibition, % at 10 µM; mevalonate kinase [Streptococcus pneumoniae D39]; AID 555, 2006;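 active = ranked among the strongest by inhibition in the single 10 µM screen, a fixed top-ranked set picked for dose follow-up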
NADH enzymes – inhibitors of PK/LDH coupling enzymes, profiling panel, artefact control, biochemical, MLSMR library; coupled PK/LDH NADH assays, four targets; IC50, µM (highest dose often 10 µM), for inactives: top-dose inhibition; 65,000 compounds, 0.02% hits; AID 774, 2007;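 active = single-dose screening hits from any of four coupled enzyme assays that gave an IC50 when retested across doses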;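 note: the DPM-DC format reads NADH fluorescence rather than 340 nm absorbance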
Spn PMK inh – S. pneumoniae PMK inhibitors, primary screen, biochemical, mevalonate pathway, pilot trial included | phosphomevalonate kinase (Streptococcus pneumoniae D39) | purified PMK, PK/LDH-coupled NADH absorbance 340 nm | inhibition, % at 10 µM | 65,000 compounds, 0.49% hits | AID 539, 2006;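 active = top-ranked compounds by inhibition in the single 10 µM screen, taking a fixed number of the strongest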;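 note: 0% = full reaction with DMSO carrier and 100% = background rate without enzyme reaction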
Autofluor 339 – intrinsic fluorescence of library compounds, ex339/em460 – biochemical, MLSMR library, data from DPM-DC assay, artefact control, profiling panel. 65,000 compounds, 5.5% hits. compound autofluorescence, ex339/em460 nm, NADH buffer; active compounds read high; 1 = no-compound wells, NADH background. AID 709, 2007. fluorescence fold increase at 10 µM;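 active = at 10 µM, mean starting fluorescence two-fold or more over control wells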;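 note: signal is the first read of a kinetic run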
Abs 340nm – compound light absorbance at 340 nm, profiling panel, artefact control, biochemical, MLSMR library, data from PS, PMK, MK assays | fold change at 10 µM | compound absorbance at 340 nm, fold over control | 65,000 tested, under 10 active;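 active = at 10 µM dose, initial 340 nm absorbance at least 2 fold that of control wells; inactive = change under 2 fold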;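 note: initial absorbance extrapolated from kinetic A340 decline of NADH oxidation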
DPM-DC inhibit – S. pneumoniae DPM-DC inhibitors, primary screen, biochemical, PK/LDH-coupled NADH fluorescence; 65,000 compounds, 0.49% hits; purified DPM-DC; calls only at 10 µM; diphosphomevalonate decarboxylase (Streptococcus pneumoniae D39);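 active = the 320 compounds with the highest percent inhibition in the single-dose primary screen, excluding strongly autofluorescent ones, cut at about 32% in these data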;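 note: kinetic rate of NADH fluorescence loss reporting ADP formed by the decarboxylase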
Active calls of the source: *; i = inactive; . = no result shown; + = active, no number; [ ] = another dose, or the depositor's remark.

SMILES	MK inhibit	NADH enzymes	Spn PMK inh	Autofluor 339	Abs 340nm	DPM-DC inhibit
CCOC(=O)c1oc2ccccc2c1NC(=O)c1cccc(OC)c1OC	10	3%	13	1.2	0.99	i
CCC(=O)Nc1c(C(=O)Nc2cccc(OC)c2)oc2ccccc12	5	5%	9	1.3	1.1	i
CCOC(=O)c1cccc(NC(=O)CSc2nnc(COc3ccccc3C)o2)c1	9	5%	7	1	1	i
O=C(Nc1c(C(=O)O)[nH]c2ccccc12)NC1CCCCC1	6	6%	6	3.9*	1	.
CC(C)(C)NC(=O)C(c1ccccc1F)N(Cc1ccco1)C(=O)c1csnn1 (centres undefined)	10	7%	9	1	1	i
COc1cc(C2CC(=O)c3c([nH]c(C(=O)OCCOC(C)C)c3C)C2)cc(OC)c1OC (centres undefined)	1	0%	0	1	1	i
O=C(CSc1nnc2ccccn12)NC(=O)NC1CCCCC1	5	8%	19	1.1	1	i
Cc1ccc2c(c1)-c1ccccc1S(=O)(=O)N2	10	5%	0	3.7*	1	.
COc1ccc(-c2coc3cc(O)ccc3c2=O)cc1OC	0	16%	17	3.6*	1.1	+
CCCCCCOC(=O)C(C#N)c1nc2ccccc2nc1N1CCN(C)CC1 (centres undefined)	5	8%	10	3.9*	1	.
Cc1ccc(C)c2[nH]c(=O)c(CCNC(=O)C(C)(C)C)cc12	8	7%	6	1.4	1.1	i
COc1ccc(N(C)C(=O)CCC(=O)Nc2ccc3nc(N4CCOCC4)cc(C)c3c2)c(OC)c1	4	9%	13	4.8*	1	.
Cc1cc(NC(=O)CSc2nnnn2C2CCCC2)no1	9	17%	14	2.8*	1.1	i
Cc1ccc(S(=O)(=O)Nc2nc3ccccc3nc2NCc2ccco2)cc1C	6	10%	11	2.1*	1.1	i
COc1ccc(S(=O)(=O)N(Cc2ccccc2)Cc2nc(-c3ccccc3)no2)cc1	6	4%	6	1.1	1	i
CCN(CC)CCNC(=O)CCCNC(=O)Cn1cnc2sc(C)c(C)c2c1=O	7	5%	8	1	1	i
O=C(NC1CCCCCCC1)c1c(O)c2ccccc2[nH]c1=O	6	6%	10	1.1	1.1	i
CCN1c2ccccc2-c2nc3ccccc3n2C1c1cccnc1 (centres undefined)	5	6%	7	3.8*	1	.
O=C(COc1ccccc1)Nn1cnc2ccccc21	9	3%	0	1.3	1.1	i
Cc1nn(-c2ccccc2)c(-c2ccccc2)c1C(=O)O	10	6%	0	0.91	1.1	i
CCc1nc(N2CCOCC2)c(C#N)c2c1CCCC2	0	1%	2	2*	1	i
COCC(=O)Nc1nnc(-c2cccs2)s1	0	5%	4	1.9	1.1	i
O=S(=O)(Nc1cccc2ccccc12)N1CCCC1	3	9%	8	2.5*	1	i
C=C(C)Cn1c(NCCOC)nc2c1c(=O)[nH]c(=O)n2C	0	4%	13	1.1	1	i
O=C1CC(NCc2ccc3c(c2)OCO3)C(=O)N1CCc1ccccc1 (centres undefined)	3	8%	13	1.1	1	i
SMILES	MK inhibit	NADH enzymes	Spn PMK inh	Autofluor 339	Abs 340nm	DPM-DC inhibit
CCn1c(=O)cc(OCC(=O)N2CCCC2)c2ccccc21	0	0%	0	1.1	1	i
CCCCN(CC)CCNC(=O)c1cc2c(=O)n(C)c3ccccc3c2n1C	8	9%	9	2.1*	1.1	.
O=C(COc1cc(Cl)ccc1Cl)Nc1nnc(CC(=O)N2CCOCC2)s1	11	4%	0	1.1	1	i
CC(C)c1nc(N2CCCC2)c(C#N)c2c1CCCC2	1	1%	0	2.1*	1.1	.
COc1ccccc1N1CCN(CC(O)COc2ccc3c(C)cc(=O)oc3c2)CC1 (centres undefined)	3	6%	0	1.8	1.1	i
C=CCNC(=O)C1CCCN(S(C)(=O)=O)C1 (centres undefined)	0	9%	28*	1.1	1	i
Cc1cccc(S(=O)(=O)c2c(N)n(/N=C/c3ccco3)c3nc4ccccc4nc23)c1	17	10%	13	3.1*	1.1	i
N=c1c(C(=O)NCc2ccccc2)cc2c(=O)n3ccccc3nc2n1CCCN1CCOCC1	3	7%	10	3.7*	1	.
COc1ccccc1NC(=O)c1cc2ccc(O)cc2o/c1=N\O	0	3%	10	1.5	1.1	i
Cc1cc(=O)[nH]c2ccccc12	0	15%	9	1.1	1	+
Cc1cccn2c(=O)c3cc(C(=O)NCC4CCCO4)c(=N)n(Cc4cccnc4)c3nc12 (centres undefined)	9	8%	6	3.7*	1	.
COc1ccc(Cl)cc1NC(=O)C1CCCN(S(=O)(=O)c2cccc3nonc23)C1 (centres undefined)	54*	24%	17	1.1	1	i
CCCn1c(CNc2ccc(Br)cc2)nc2ccccc21	4	2%	0	1	1	i
COc1cccc(-c2nc(N3CCN(Cc4ccccc4)CC3)c3ccccc3n2)c1O	8	4%	4	1.1	1	i
Cc1cn2nc(N)c3ccccc3c2n1	2	8%	13	5*	1	.
CCOC(=O)N1CCN(C(=O)c2ccc3nc4ccc(Cl)cc4c(=O)n3c2)CC1	0	9%	17	4.9*	1.1	.
NS(=O)(=O)c1ccc(NC(=O)COC(=O)CCNC(=O)NC23CC4CC(CC(C4)C2)C3)cc1	9	3%	0	1.1	1	i
c1coc(CNc2nc(N3CCCCC3)nc3ccccc23)c1	13	13%	13	3.7*	0.99	.
Cc1csc(NC(=O)C2CCCO2)n1 (centres undefined)	0	2%	12	0.97	0.98	i
Cc1cc(C)c2oc(-c3ccc(Cl)c(NC(=O)c4ccc(C#N)cc4F)c3)nc2c1	9	7%	5	4*	1.1	.
Cn1c(C(=O)OCC(=O)NCCc2ccccc2)cc2sccc21	8	7%	13	1	0.98	i
